# Assay results published in PubChem BioAssay AID1159580 (chemical genetic matrix, 2015).
# The whole screen tested about 5,500 compounds, of which about 2,000 (36%) were called active. Another 18% or so got no clear call; they are omitted. The list shows a part of the results. Values without a mark were called inactive. No stated cut-off is given here; in the data, active means normalized growth mostly below about 0.91 (no sharp cut-off); inconclusive means no clear call, values can overlap the other calls; inactive means mostly above about 0.92.
# Assay: chemical genetic growth profiling, strain panel (AID 1159580);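 further: tested at 20 µM; growth read once vehicle control cultures reached saturation at 30 °C; 1 = growth at the plate median or of vehicle wells; lower values mean less growth of the strain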
# Conditions: growth OD
smiles,measurement,setting,value
COC(=O)[C@]1(C)CCC[C@]2(C)c3ccc(C(C)C)cc3C(=O)CC12 (stereo partly drawn),normalized growth,"S. cerevisiae deletion strains, locus YJL187C, strain SWE1, hits give low values",0.956
same,normalized growth,"S. cerevisiae deletion strains, locus YJR043C, strain POL32, hits give low values",1.03
same,normalized growth,"S. cerevisiae deletion strains, locus YJR075W, strain HOC1, hits give low values",0.914
same,normalized growth,"S. cerevisiae deletion strains, locus YKL009W, strain mrt4, hits give low values",0.942
same,normalized growth,"S. cerevisiae deletion strains, locus YKL068W, hits give low values",0.984
same,normalized growth,"S. cerevisiae deletion strains, locus YKL160W, strain elf1, hits give low values",0.983
same,normalized growth,"S. cerevisiae deletion strains, locus YKL190W, strain CNB1, hits give low values",0.967
same,normalized growth,"S. cerevisiae deletion strains, locus YKR001C, strain vps1, hits give low values",1.01
same,normalized growth,"S. cerevisiae deletion strains, locus YKR026C, strain gcn3, hits give low values",0.975
same,normalized growth,"S. cerevisiae deletion strains, locus YKR091W, strain srl3, hits give low values",0.96
same,normalized growth,"S. cerevisiae deletion strains, locus YLL001W, strain dnm1, hits give low values",0.986
same,normalized growth,"S. cerevisiae deletion strains, locus YLL026W, hits give low values",0.964
same,normalized growth,"S. cerevisiae deletion strains, locus YLL041C, strain sdh2, hits give low values",0.958
same,normalized growth,"S. cerevisiae deletion strains, locus YLR027C, strain aat2, hits give low values",0.956
same,normalized growth,"S. cerevisiae deletion strains, locus YLR039C, strain RIC1, hits give low values",0.978
same,normalized growth,"S. cerevisiae deletion strains, locus YLR058C, strain SHM2, hits give low values",0.986
same,normalized growth,"S. cerevisiae deletion strains, locus YLR102C, strain apc9, hits give low values",1.01
same,normalized growth,"S. cerevisiae deletion strains, locus YLR221C, strain rsa3, hits give low values",1
same,normalized growth,"S. cerevisiae deletion strains, locus YLR258W, strain gsy2, hits give low values",0.973
same,normalized growth,"S. cerevisiae deletion strains, locus YLR262C, strain YPT6 (second series), hits give low values",0.897
same,normalized growth,"S. cerevisiae deletion strains, locus YLR262C, strain YPT6, hits give low values",0.925
same,normalized growth,"S. cerevisiae deletion strains, locus YLR268W, strain sec22, hits give low values",0.955
same,normalized growth,"S. cerevisiae deletion strains, locus YLR320W, strain mms22, hits give low values",0.991
same,normalized growth,"S. cerevisiae deletion strains, locus YLR330W, strain CHS5, hits give low values",0.997
same,normalized growth,"S. cerevisiae deletion strains, locus YLR342W, strain FKS1 (second series), hits give low values",0.937
same,normalized growth,"S. cerevisiae deletion strains, locus YLR342W, strain FKS1, hits give low values",0.958
same,normalized growth,"S. cerevisiae deletion strains, locus YLR357W, strain rsc2, hits give low values",0.989
same,normalized growth,"S. cerevisiae deletion strains, locus YLR370C, strain arc18, hits give low values",0.949
same,normalized growth,"S. cerevisiae deletion strains, locus YLR371W, strain rom2, hits give low values",1.01
same,normalized growth,"S. cerevisiae deletion strains, locus YLR384C, strain iki3, hits give low values",0.96
same,normalized growth,"S. cerevisiae deletion strains, locus YLR418C, strain cdc73, hits give low values",0.865
same,normalized growth,"S. cerevisiae deletion strains, locus YML016C, strain PPZ1, hits give low values",0.979
same,normalized growth,"S. cerevisiae deletion strains, locus YML032C, strain rad52, hits give low values",1.03
same,normalized growth,"S. cerevisiae deletion strains, locus YML120C, strain ndi1, hits give low values",0.965
same,normalized growth,"S. cerevisiae deletion strains, locus YML124C, strain tub3, hits give low values",0.991
same,normalized growth,"S. cerevisiae deletion strains, locus YMR058W, strain fet3, hits give low values",0.969
same,normalized growth,"S. cerevisiae deletion strains, locus YMR078C, strain ctf18, hits give low values",1
same,normalized growth,"S. cerevisiae deletion strains, locus YMR125W, strain sto1, hits give low values",0.964
same,normalized growth,"S. cerevisiae deletion strains, locus YMR129W, hits give low values",0.956
same,normalized growth,"S. cerevisiae deletion strains, locus YMR205C, strain PFK2, hits give low values",0.934
same,normalized growth,"S. cerevisiae deletion strains, locus YMR223W, strain ubp8, hits give low values",1.02
same,normalized growth,"S. cerevisiae deletion strains, locus YMR231W, strain pep5, hits give low values",0.974
same,normalized growth,"S. cerevisiae deletion strains, locus YMR263W, strain SAP30, hits give low values",0.961
same,normalized growth,"S. cerevisiae deletion strains, locus YMR307W, strain GAS1, hits give low values",0.953
same,normalized growth,"S. cerevisiae deletion strains, locus YNL067W, strain RPL9B, hits give low values",0.936
same,normalized growth,"S. cerevisiae deletion strains, locus YNL071W, strain lat1, hits give low values",0.952
same,normalized growth,"S. cerevisiae deletion strains, locus YNL128W, strain TEP1, hits give low values",0.964
same,normalized growth,"S. cerevisiae deletion strains, locus YNL153C, strain GIM3, hits give low values",0.982
same,normalized growth,"S. cerevisiae deletion strains, locus YNL209W, strain ssb2, hits give low values",0.992
same,normalized growth,"S. cerevisiae deletion strains, locus YNL233W, strain BNI4, hits give low values",0.971
same,normalized growth,"S. cerevisiae deletion strains, locus YNL248C, strain rpa49, hits give low values",0.962
same,normalized growth,"S. cerevisiae deletion strains, locus YNL250W, strain rad50, hits give low values",0.99
same,normalized growth,"S. cerevisiae deletion strains, locus YNL271C, strain bni1, hits give low values",1.01
same,normalized growth,"S. cerevisiae deletion strains, locus YNL298W, strain CLA4, hits give low values",1.01
same,normalized growth,"S. cerevisiae deletion strains, locus YNL307C, strain MCK1, hits give low values",0.985
same,normalized growth,"S. cerevisiae deletion strains, locus YNL322C, strain KRE1 (second series), hits give low values",0.954
same,normalized growth,"S. cerevisiae deletion strains, locus YNL322C, strain KRE1, hits give low values",0.979
same,normalized growth,"S. cerevisiae deletion strains, locus YNR049C, strain mso1, hits give low values",0.964
same,normalized growth,"S. cerevisiae deletion strains, locus YNR052C, strain pop2, hits give low values",1.04
same,normalized growth,"S. cerevisiae deletion strains, locus YOL006C, strain TOP1, hits give low values",0.828
same,normalized growth,"S. cerevisiae deletion strains, locus YOL012C, strain htz1",1.22
same,normalized growth,"S. cerevisiae deletion strains, locus YOL147C, strain pex11, hits give low values",1
same,normalized growth,"S. cerevisiae deletion strains, locus YOR001W, strain rrp6, hits give low values",0.987
same,normalized growth,"S. cerevisiae deletion strains, locus YOR061W, strain CKA2, hits give low values",0.977
same,normalized growth,"S. cerevisiae deletion strains, locus YOR069W, strain VPS5, hits give low values",0.996
same,normalized growth,"S. cerevisiae deletion strains, locus YOR070C, strain gyp1, hits give low values",0.988
same,normalized growth,"S. cerevisiae deletion strains, locus YOR080W, strain dia2, hits give low values",0.965
same,normalized growth,"S. cerevisiae deletion strains, locus YOR083W, strain WHI5, hits give low values",0.996
same,normalized growth,"S. cerevisiae deletion strains, locus YOR106W, strain vam3, hits give low values",0.965
same,normalized growth,"S. cerevisiae deletion strains, locus YOR136W, strain idh2, hits give low values",1.02
same,normalized growth,"S. cerevisiae deletion strains, locus YOR144C, strain elg1, hits give low values",0.998
same,normalized growth,"S. cerevisiae deletion strains, locus YOR184W, strain ser1, hits give low values",0.982
same,normalized growth,"S. cerevisiae deletion strains, locus YOR265W, strain rbl2, hits give low values",0.969
same,normalized growth,"S. cerevisiae deletion strains, locus YOR270C, strain vph1, hits give low values",0.673 (active)
same,normalized growth,"S. cerevisiae deletion strains, locus YOR290C, strain snf2, hits give low values",0.949
same,normalized growth,"S. cerevisiae deletion strains, locus YOR316C, strain cot1, hits give low values",0.998
same,normalized growth,"S. cerevisiae deletion strains, locus YPL051W, strain arl3, hits give low values",0.984
same,normalized growth,"S. cerevisiae deletion strains, locus YPL055C, strain LGE1, hits give low values",0.868
same,normalized growth,"S. cerevisiae deletion strains, locus YPL078C, strain atp4, hits give low values",0.968
same,normalized growth,"S. cerevisiae deletion strains, locus YPL106C, strain sse1, hits give low values",0.989
same,normalized growth,"S. cerevisiae deletion strains, locus YPL240C, strain hsp82, hits give low values",0.968
same,normalized growth,"S. cerevisiae deletion strains, locus YPL241C, strain CIN2, hits give low values",0.974
same,normalized growth,"S. cerevisiae deletion strains, locus YPR119W, strain clb2, hits give low values",0.993
same,normalized growth,"S. cerevisiae deletion strains, locus YPR141C, strain kar3, hits give low values",0.981
same,normalized growth,"S. cerevisiae deletion strains, locus YPR163C, strain tif3, hits give low values",1
same,normalized growth,"S. cerevisiae deletion strains, locus YPR167C, strain met16, hits give low values",0.994
same,normalized growth,"S. cerevisiae deletion strains, strain wtn01, hits give low values",0.978
same,normalized growth,"S. cerevisiae strains, strain wild type, hits give low values",0.993
